Results as given in the supplement of paper PMC10849652.
The full data set covers some 7,900 targets. This sample favours those with a hit. About 0.6% of all pairs of compound and target were hits. Unmarked numbers belong to inactive results.

Compound: C#Cc1cccc(Nc2ncnc3cc(OCCOC)c(OCCOC)cc23)c1 [erlotinib]
Test: log2 fold change, soluble protein after heating vs DMSO (PISA); higher = thermal stabilisation; K562 cells, 10 uM, 30 min; active = over 0.2 and 3.5 SD of the protein, either way, in both replicates (recomputed)
How it was run: (§1)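 K562 cells at 2×10^6 cells/mL were treated for 30 min with 10 μM compound, and aliquots were heated for 3 min over 48°C-58°C before pooling. Extraction used PBS with 0.5% NP-40 at 4°C, and soluble protein was the supernatant after 21,000xg for 90 min, measured by TMTpro 16plex LC-MS/MS with channel sums equalised. Thermal stability values, relative to control samples and from duplicates, are log2 fold changes.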

Sequence of UniProt Q16539 (Q16539 whole entry, looked up): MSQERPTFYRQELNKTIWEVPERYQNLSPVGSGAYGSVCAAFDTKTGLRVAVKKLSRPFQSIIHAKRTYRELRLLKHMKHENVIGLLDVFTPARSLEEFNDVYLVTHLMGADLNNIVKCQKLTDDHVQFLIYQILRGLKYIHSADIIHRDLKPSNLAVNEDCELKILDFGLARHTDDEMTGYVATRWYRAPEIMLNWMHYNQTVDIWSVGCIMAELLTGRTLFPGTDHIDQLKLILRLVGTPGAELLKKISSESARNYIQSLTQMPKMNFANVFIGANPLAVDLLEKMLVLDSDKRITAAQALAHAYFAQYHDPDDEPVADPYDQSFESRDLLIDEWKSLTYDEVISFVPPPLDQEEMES
Sequence of UniProt Q9NX70 (Q9NX70 whole entry, looked up): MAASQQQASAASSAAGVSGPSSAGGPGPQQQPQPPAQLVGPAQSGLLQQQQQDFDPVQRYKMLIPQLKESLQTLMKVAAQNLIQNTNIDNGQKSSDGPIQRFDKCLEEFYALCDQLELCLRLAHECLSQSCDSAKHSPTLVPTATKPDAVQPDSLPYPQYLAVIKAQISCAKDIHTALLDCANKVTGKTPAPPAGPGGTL
Sequence of UniProt Q6NUT3 (Q6NUT3 whole entry, looked up): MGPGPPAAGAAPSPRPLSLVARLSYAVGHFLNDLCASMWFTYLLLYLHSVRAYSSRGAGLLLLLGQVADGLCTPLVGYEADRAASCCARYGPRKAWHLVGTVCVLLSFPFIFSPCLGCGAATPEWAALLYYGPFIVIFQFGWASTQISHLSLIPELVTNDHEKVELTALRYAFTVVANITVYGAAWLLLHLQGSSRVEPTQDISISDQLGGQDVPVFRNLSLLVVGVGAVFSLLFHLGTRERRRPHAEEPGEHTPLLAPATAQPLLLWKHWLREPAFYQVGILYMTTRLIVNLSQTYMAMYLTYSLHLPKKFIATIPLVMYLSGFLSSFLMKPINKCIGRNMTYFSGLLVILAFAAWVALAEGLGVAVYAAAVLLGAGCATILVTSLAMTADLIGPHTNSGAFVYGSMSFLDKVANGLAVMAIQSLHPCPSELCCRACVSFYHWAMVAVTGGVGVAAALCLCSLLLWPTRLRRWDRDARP
Sequence of UniProt O60291 (O60291 whole entry, looked up): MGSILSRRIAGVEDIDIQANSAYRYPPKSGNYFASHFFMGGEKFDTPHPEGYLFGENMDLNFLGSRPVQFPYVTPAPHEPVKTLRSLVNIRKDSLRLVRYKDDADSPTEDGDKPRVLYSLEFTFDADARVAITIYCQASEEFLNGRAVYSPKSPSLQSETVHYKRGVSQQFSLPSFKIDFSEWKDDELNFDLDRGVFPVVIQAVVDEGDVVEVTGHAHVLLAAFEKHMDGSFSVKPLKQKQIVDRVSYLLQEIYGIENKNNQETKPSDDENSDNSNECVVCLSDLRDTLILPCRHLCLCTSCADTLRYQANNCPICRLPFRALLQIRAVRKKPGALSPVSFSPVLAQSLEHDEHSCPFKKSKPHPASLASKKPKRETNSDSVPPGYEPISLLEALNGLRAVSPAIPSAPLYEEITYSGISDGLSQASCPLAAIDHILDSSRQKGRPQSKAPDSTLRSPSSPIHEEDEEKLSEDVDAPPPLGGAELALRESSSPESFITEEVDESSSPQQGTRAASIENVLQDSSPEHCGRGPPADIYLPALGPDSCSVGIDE
Sequence of UniProt Q71SY5 (Q71SY5 whole entry, looked up): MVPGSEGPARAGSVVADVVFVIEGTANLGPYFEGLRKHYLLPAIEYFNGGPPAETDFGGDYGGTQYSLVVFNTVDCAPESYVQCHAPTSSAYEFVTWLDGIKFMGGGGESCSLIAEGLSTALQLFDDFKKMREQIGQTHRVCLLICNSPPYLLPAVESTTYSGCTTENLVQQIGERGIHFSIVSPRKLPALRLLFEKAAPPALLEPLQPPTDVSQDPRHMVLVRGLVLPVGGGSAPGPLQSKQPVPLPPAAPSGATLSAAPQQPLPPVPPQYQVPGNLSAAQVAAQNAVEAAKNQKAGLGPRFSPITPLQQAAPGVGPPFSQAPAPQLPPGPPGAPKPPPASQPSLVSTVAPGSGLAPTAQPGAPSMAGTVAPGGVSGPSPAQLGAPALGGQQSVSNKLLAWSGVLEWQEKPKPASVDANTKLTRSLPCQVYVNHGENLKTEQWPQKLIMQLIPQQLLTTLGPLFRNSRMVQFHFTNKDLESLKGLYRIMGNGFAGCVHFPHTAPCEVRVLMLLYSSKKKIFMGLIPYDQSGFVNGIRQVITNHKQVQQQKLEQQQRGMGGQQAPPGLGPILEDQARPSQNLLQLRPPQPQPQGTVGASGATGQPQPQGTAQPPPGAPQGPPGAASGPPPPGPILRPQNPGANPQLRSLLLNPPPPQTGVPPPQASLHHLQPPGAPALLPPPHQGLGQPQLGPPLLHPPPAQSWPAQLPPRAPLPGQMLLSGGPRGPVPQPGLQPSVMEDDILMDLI
Sequence of UniProt P43361 (P43361 whole entry, looked up): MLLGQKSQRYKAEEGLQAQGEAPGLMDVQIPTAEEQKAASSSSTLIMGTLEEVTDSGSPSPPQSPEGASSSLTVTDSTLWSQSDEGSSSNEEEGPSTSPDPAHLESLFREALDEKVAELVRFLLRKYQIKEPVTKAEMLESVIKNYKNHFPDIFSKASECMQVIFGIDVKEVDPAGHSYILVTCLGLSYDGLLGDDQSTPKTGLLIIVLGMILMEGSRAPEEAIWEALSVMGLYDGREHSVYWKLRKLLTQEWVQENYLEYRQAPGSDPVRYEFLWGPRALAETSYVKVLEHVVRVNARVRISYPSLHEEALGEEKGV
Sequence of UniProt O95279 (O95279 whole entry, looked up): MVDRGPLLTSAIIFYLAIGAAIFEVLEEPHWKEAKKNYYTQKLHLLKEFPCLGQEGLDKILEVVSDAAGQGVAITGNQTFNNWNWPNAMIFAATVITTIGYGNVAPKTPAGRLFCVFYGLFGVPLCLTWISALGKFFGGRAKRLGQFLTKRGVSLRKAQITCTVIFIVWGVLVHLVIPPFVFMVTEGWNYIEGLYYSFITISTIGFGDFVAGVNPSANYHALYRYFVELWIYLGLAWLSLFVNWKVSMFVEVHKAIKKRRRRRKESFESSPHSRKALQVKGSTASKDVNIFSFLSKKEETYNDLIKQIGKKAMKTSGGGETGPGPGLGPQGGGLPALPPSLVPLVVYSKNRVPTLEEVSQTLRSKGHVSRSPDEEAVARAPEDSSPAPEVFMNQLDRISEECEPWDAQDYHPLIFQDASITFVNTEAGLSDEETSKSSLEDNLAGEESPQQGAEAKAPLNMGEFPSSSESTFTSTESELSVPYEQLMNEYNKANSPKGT
Sequence of UniProt Q86VI4 (Q86VI4 whole entry, looked up): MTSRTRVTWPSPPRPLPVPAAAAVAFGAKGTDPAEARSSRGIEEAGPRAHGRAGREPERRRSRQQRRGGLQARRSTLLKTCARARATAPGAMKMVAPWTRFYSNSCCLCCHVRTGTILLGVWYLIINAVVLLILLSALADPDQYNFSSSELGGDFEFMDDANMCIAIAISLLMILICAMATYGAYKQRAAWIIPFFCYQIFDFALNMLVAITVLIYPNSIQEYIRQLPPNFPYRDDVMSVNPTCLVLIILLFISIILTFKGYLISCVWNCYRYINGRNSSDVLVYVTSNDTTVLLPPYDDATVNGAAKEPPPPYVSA
Sequence of UniProt Q7L590 (Q7L590 whole entry, looked up): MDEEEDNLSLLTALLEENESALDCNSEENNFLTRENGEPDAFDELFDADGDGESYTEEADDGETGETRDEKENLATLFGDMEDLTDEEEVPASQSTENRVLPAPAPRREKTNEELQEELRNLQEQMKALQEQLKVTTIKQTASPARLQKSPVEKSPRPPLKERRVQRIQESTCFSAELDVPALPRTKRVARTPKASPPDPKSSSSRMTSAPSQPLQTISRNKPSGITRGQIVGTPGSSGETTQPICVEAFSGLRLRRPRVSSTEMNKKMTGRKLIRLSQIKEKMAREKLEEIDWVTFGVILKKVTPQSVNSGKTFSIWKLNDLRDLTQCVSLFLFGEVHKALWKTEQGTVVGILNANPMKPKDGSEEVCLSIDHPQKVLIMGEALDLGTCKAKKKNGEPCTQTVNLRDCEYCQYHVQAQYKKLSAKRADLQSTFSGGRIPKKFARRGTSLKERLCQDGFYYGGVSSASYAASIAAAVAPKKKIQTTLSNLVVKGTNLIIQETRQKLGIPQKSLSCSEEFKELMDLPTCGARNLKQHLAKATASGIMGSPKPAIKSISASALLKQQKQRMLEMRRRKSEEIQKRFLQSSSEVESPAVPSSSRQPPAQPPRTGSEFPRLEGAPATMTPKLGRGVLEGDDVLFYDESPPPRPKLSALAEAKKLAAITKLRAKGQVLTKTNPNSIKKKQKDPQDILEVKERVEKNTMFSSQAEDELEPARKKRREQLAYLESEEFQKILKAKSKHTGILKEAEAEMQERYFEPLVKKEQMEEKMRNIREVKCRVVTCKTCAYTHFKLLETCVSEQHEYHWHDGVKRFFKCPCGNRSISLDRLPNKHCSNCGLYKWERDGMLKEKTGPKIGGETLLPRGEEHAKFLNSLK
Sequence of UniProt O43934 (O43934 whole entry, looked up): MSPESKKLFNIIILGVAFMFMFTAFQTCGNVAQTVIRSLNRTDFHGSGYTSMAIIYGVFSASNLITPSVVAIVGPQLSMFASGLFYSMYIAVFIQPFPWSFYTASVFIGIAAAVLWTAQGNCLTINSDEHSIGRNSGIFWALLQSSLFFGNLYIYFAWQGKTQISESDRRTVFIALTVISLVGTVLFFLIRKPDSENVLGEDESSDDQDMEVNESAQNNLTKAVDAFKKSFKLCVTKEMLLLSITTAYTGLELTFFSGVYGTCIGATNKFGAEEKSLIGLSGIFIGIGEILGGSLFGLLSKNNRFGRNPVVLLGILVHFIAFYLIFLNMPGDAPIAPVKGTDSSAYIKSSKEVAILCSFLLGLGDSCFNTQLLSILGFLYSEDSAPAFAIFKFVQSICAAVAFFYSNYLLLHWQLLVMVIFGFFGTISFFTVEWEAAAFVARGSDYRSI

Target | log2 fold change
LAPTM4B (UniProt Q86VI4) | -0.074
MED25 isoform 3 (UniProt Q71SY5) | -0.038
MCOLN3 (UniProt Q8TDD5) | 0.244
MAPK14 (UniProt Q16539) | 0.238
LRFN1 (UniProt Q9P244) | 0.059
MAPK11 (UniProt Q15759) | 0.169
KCNK5 (UniProt O95279) | -0.101
ING5 (UniProt Q8WYH8) | 0.273
KIF21A (UniProt H0YI78) | 0.077
LOX (UniProt P28300) | -0.245
MFSD12 isoform 3 (UniProt Q6NUT3) | 0.062
ITPRID2 (UniProt P28290) | 0.022
MAML1 (UniProt Q92585) | 0.369
MAGEA8 (UniProt P43361) | 0.033
MED29 (UniProt Q9NX70) | -0.016
MCM10 (UniProt Q7L590) | -0.066
IKZF1 isoform 2 (UniProt Q13422) | 0.017
MGRN1 isoform 2 (UniProt O60291) | 0.016
JAK3 (UniProt P52333) | -0.178
LDLRAP1 (UniProt Q5SW96) | -0.017

Compound: C/C(=N\NC(=O)C1=CC(=CC=C1)S(=O)(=O)N2CCOCC2)/C3=C(C=CC(=C3)Cl)O
Test: as above
How it was run: as §1

Target | log2 fold change
MED25 isoform 3 (UniProt Q71SY5) | 0.026
MAPK14 (UniProt Q16539) | 0.106
MAP2K5 (UniProt Q13163) | 0.021
MAPK7 (UniProt Q13164) | 0.095
IGFBP6 (UniProt P24592) | -0.215
MFSD11 (UniProt O43934) | 0.001
MAPRE3 isoform 2 (UniProt Q9UPY8) | -0.003
KIZ (UniProt Q2M2Z5) | 0.018
LRRCC1 (UniProt Q9C099) | -0.671 (active)
MFSD12 isoform 3 (UniProt Q6NUT3) | -0.062
IPP (UniProt Q9Y573) | 0.091
MFAP3 (UniProt P55082) | 0.202
IGFBP3 isoform 2 (UniProt P17936) | -0.18
MAGEA8 (UniProt P43361) | 0.038
MED29 (UniProt Q9NX70) | 0.008
KIF13A isoform 4 (UniProt Q9H1H9) | 0.21
MGRN1 isoform 2 (UniProt O60291) | 0.079
